{"source": "paper PMC5700166"}
{"biological_target": "GST-Hu-p50 (Homo sapiens, UniProt P19838 7-356)", "sequence (P19838 7-356)": "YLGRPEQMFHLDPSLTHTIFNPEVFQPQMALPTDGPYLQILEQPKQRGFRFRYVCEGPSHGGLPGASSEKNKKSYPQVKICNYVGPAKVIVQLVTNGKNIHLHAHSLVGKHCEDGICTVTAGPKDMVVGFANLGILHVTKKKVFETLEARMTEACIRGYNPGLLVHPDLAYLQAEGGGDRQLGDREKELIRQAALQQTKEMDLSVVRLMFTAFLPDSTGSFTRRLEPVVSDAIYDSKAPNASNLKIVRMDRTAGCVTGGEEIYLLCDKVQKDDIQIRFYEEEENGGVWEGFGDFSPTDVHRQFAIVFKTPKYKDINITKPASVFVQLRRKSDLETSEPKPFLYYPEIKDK", "experiment": "protein-binding microarray (PBM); PBM: ~300 nM protein, 6 mM HEPES pH 7.8, 80 mM KCl, 0.5 mM EDTA, 0.5 mM EGTA, 6% glycerol, 35 ng/ul poly-dIdC, 1% milk, 1 h, room temperature; Ap Aiptasia and Nv Nematostella (sea anemones) / Co Capsaspora / Aq Amphimedon (sponge) / Dm Drosophila / Hu human; RHD is the Rel homology domain; high values mean tight binding", "details": "dsDNA, one strand shown", "units": {"binding signal": "z-score"}}
{"sequence": "CCGATTAACATCATTAGGGAAAATGATGTTAATCGGGTCTTGATTCGCTTGACGCTGCTG", "binding signal": 4.64}
{"sequence": "CCGATTAACATCAAGGGCTTCCCTGATGTTAATCGGGTCTTGATTCGCTTGACGCTGCTG", "binding signal": 1.06}
{"sequence": "CCGATTAACATCAGAAATCCCAATGATGTTAATCGGGTCTTGATTCGCTTGACGCTGCTG", "binding signal": 2.35}
{"sequence": "CCGATTAACATCAGGGGAAGAAATGATGTTAATCGGGTCTTGATTCGCTTGACGCTGCTG", "binding signal": 5.16}
{"sequence": "CCGATTAACATCACCGGATTTCCTGATGTTAATCGGGTCTTGATTCGCTTGACGCTGCTG", "binding signal": 2.28}
{"sequence": "CCGATTAACATCAGGACTATCCCTGATGTTAATCGGGTCTTGATTCGCTTGACGCTGCTG", "binding signal": 1.81}
{"sequence": "CCGATTAACATCAGTGATTAAGGTGATGTTAATCGGGTCTTGATTCGCTTGACGCTGCTG", "binding signal": 1.25}
{"sequence": "CCGATTAACATCAGGAAATACCATGATGTTAATCGGGTCTTGATTCGCTTGACGCTGCTG", "binding signal": 1.08}
{"sequence": "CCGATTAACATCAAGGGAAAATATGATGTTAATCGGGTCTTGATTCGCTTGACGCTGCTG", "binding signal": 4.8}
{"sequence": "CCGATTAACATCAACCAATTCCCTGATGTTAATCGGGTCTTGATTCGCTTGACGCTGCTG", "binding signal": 2.54}
{"sequence": "CCGATTAACATCATCTTTTTACTTGATGTTAATCGGGTCTTGATTCGCTTGACGCTGCTG", "binding signal": 1.01}
{"sequence": "CCGATTAACATCAGAGGTGCTTCTGATGTTAATCGGGTCTTGATTCGCTTGACGCTGCTG", "binding signal": 1.84}
{"sequence": "CCGATTAACATCAGGAAAGTTCCTGATGTTAATCGGGTCTTGATTCGCTTGACGCTGCTG", "binding signal": 1.06}
{"sequence": "CCGATTAACATCACAAATTTCCCTGATGTTAATCGGGTCTTGATTCGCTTGACGCTGCTG", "binding signal": 5.09}
